Bioassay records as filed in PubChem.
DAX1 inh-1: inhibitors of human orphan nuclear receptor DAX1 (NR0B1) | P51843 | HEK293 Gal4-DAX1 luciferase reporter, luminescence | inhibition, % at 6.75 µM | hit rate 0.99% among 340,000;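 active means inhibition above the mean over all tested compounds plus 3 SD, cut at about 4.2% in these data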;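 further: 0% = DAX1-transfected cells with DMSO and 100% = empty-vector control cells with DMSO; inhibition shows as a rise in luminescence from relieved DAX1 repression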
Target sequence (P51843 207-470 limits assumed): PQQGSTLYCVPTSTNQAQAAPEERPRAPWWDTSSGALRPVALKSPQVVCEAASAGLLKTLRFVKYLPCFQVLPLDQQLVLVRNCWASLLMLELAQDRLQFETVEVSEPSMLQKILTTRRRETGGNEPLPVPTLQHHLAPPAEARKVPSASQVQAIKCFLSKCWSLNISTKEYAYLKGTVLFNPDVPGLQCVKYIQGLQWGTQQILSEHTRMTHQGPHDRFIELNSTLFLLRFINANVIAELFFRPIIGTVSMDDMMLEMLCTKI
hgDAF12 agonist: activates the H. glycines DAF-12 receptor ligand-binding domain. activation, % at 6.8 µM. hit rate 1.8% among 370,000. HEK293 GAL4-hgDAF12 UAS-luciferase reporter, agonist luminescence; normalized to butyrate control. AID 687014;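 active means activation above a cutoff set at the mean of all screened compounds plus 3 SD, cut at about 10% in these data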;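 further: 0% = DMSO wells and 100% = sodium butyrate wells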
DAX1 inh-2: DAX1 (NR0B1) inhibition, primary screen. inhibition, % at 6.8 µM. HEK293T StAR-luciferase reporter, SF-1/DAX-1 repression relief. hit rate 1.1% among 370,000;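 active means inhibition above the mean over all tested compounds plus 3 SD, cut at about 3.6% in these data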;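 further: 0% = DAX-1 cells with DMSO and 100% = cells lacking DAX-1 with DMSO; higher inhibition means more luminescence from relief of DAX-1 repression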
hcDAF12 agonist: activators of H. contortus DAF-12 nuclear receptor; HEK293 hcDAF-12 lit1-tk-luc reporter, luminescence; 0% DMSO, 100% Δ7-dafachronic acid; activation, % at 6.8 µM; hit rate 1.4% among 370,000; AID 652067;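 active means activation above the mean of all tested compounds plus 3 SD, cut at about 5.5% in these data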;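 further: 100% = response to 3 µM Δ7-dafachronic acid high control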
ssDAF12 agonist: activates DAF-12 receptor from parasite S. stercoralis; hit rate 1% among 370,000; HEK293 ssDAF-12/GRIP1 lit1-tk-luc reporter, luminescence; % of 3 µM dafachronic acid response; activation, % at 6.8 µM;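 active means activation above the mean over all tested compounds plus 3 SD, cut at about 0.9% in these data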;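 further: 0% = DMSO-only wells and 100% = 3 µM delta7-dafachronic acid wells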
* = called active by the depositor. Shown are actives, neighbours in structure and some others; about 4.1% of the full set was active somewhere.

For O=C(Nc1ccc(N2CCOCC2)cc1)c1ccncc1 the results were DAX1 inh-1 1.4, hgDAF12 agonist 2.8, DAX1 inh-2 0.1, hcDAF12 agonist 1.0 and ssDAF12 agonist -0.4.
Screening O=C(Nc1ccc(Cl)c(Cl)c1)c1ccc(Cl)c(Cl)c1 returned DAX1 inh-1 2.0, hgDAF12 agonist 12.9*, DAX1 inh-2 0.7, hcDAF12 agonist 5.2 and ssDAF12 agonist 0.5.
For Oc1c(Br)cc(Br)c2cccnc12 the results were DAX1 inh-1 -0.8, hgDAF12 agonist -2.5, DAX1 inh-2 0.0, hcDAF12 agonist -0.8 and ssDAF12 agonist -0.6.
For CC(C)CC1O[C@@H](C)[C@@H]2CN3CCc4c([nH]c5ccccc45)[C@@H]3C[C@@H]2N1C (stereo partly drawn) the results were hgDAF12 agonist -5.7, DAX1 inh-2 1.1, hcDAF12 agonist 4.9 and ssDAF12 agonist -0.2.
Cc1onc(-c2ccccc2)c1C(=O)N1CCCc2ccccc21 was read as DAX1 inh-1 -0.9, hgDAF12 agonist 1.1, DAX1 inh-2 1.0, hcDAF12 agonist 0.3 and ssDAF12 agonist 1.0*.
`CC(C)C[C@H]1COc2cc(N3CCSCC3)ccc2S(=O)(=O)N1C` gave hgDAF12 agonist -1.1, DAX1 inh-2 -0.6, hcDAF12 agonist 0.1 and ssDAF12 agonist -0.6.
CC1=C(O)c2ccccc2C(=O)C1=O was read as hgDAF12 agonist 0.3, DAX1 inh-2 -1.0, hcDAF12 agonist -2.4 and ssDAF12 agonist -1.6.
`CS(=O)(=O)Cc1ccc(C(=O)NC2CCN(Cc3ccccc3)C2)cc1` (stereo not drawn) gave DAX1 inh-1 4.2*, hgDAF12 agonist -0.5, DAX1 inh-2 0.8, hcDAF12 agonist 1.1 and ssDAF12 agonist -0.5.
`CNC(=S)N/N=C/c1ccc(N(C)C)cc1` gave DAX1 inh-1 3.4, hgDAF12 agonist 11.4*, DAX1 inh-2 1.2, hcDAF12 agonist 2.8 and ssDAF12 agonist -0.1.
`CCOc1ccc(CCNC(=O)COC(=O)COc2ccc(Cl)cc2)cc1OCC` gave DAX1 inh-1 1.5, hgDAF12 agonist -2.5, DAX1 inh-2 3.8*, hcDAF12 agonist -1.7 and ssDAF12 agonist -1.2.
`C=CCOc1ccc(/C=C2\SC(=S)N(N3CCOCC3)C2=O)cc1` gave DAX1 inh-1 1.4, hgDAF12 agonist 9.9, DAX1 inh-2 2.1, hcDAF12 agonist 5.7* and ssDAF12 agonist -0.1.
Screening CC(=O)NNC(=O)c1[nH]c2ccc(Cl)cc2c1-c1ccccc1 returned DAX1 inh-1 5.0*, hgDAF12 agonist 0.5, DAX1 inh-2 0.3, hcDAF12 agonist -1.1 and ssDAF12 agonist -1.3.
O=C(c1ccc2nc(Cc3cccc(Cl)c3)oc2c1)N1CCOCC1 was read as DAX1 inh-1 0.8, hgDAF12 agonist 5.0, DAX1 inh-2 3.9*, hcDAF12 agonist 6.0* and ssDAF12 agonist -0.6.
`COc1ccc([N+](=O)[O-])cc1NC(=S)NC(C)=O` gave DAX1 inh-1 8.8*, hgDAF12 agonist -1.9, DAX1 inh-2 0.0, hcDAF12 agonist 1.1 and ssDAF12 agonist 0.3.
For NNc1nc(-c2ccccc2Cl)nc2ccccc12 the results were DAX1 inh-1 1.3, hgDAF12 agonist -1.0, DAX1 inh-2 -0.2, hcDAF12 agonist 0.8 and ssDAF12 agonist -0.6.
For COCC(=O)Nc1ccc(OC)c(Cl)c1 the results were DAX1 inh-1 0.7, hgDAF12 agonist -1.6, DAX1 inh-2 0.3, hcDAF12 agonist -0.9 and ssDAF12 agonist -1.3.
O=C(O)c1nccnc1C(=O)Nc1ccc(S(=O)(=O)N2CCOCC2)cc1 was read as DAX1 inh-1 0.9, hgDAF12 agonist -2.8, DAX1 inh-2 -0.3, hcDAF12 agonist -0.5 and ssDAF12 agonist 1.8*.
`O=C(COc1ccc2c(c1)OCO2)Nc1ccccc1F` gave DAX1 inh-1 4.1, hgDAF12 agonist 12.7*, DAX1 inh-2 3.5, hcDAF12 agonist 3.6 and ssDAF12 agonist -0.2.
For O=C(OCC(=O)N1CCC(Cc2ccccc2)CC1)c1cc(Cl)ccc1O the results were DAX1 inh-1 -1.4, hgDAF12 agonist 2.1, DAX1 inh-2 3.9*, hcDAF12 agonist -0.1 and ssDAF12 agonist -0.5.
For Cc1ccccc1-c1cccc2c3c([nH]c12)[C@@H]1C[C@H]2[C@@H](C(=O)N1CC3)[C@H](C)ON2C the results were hgDAF12 agonist 1.6, DAX1 inh-2 0.1, hcDAF12 agonist -0.3 and ssDAF12 agonist -0.3.
O=C1C2C3C=CC(C3)C2C(=O)N1c1ccc(-c2nc(-c3ccccc3)nc3ccccc23)cc1 (stereo not drawn) was read as hgDAF12 agonist 1.8, DAX1 inh-2 0.0, hcDAF12 agonist 0.3 and ssDAF12 agonist -0.9.
For O=S(=O)(CC1NCc2cc(F)ccc21)NCCc1ccccc1 (stereo not drawn) the results were hgDAF12 agonist -0.2, DAX1 inh-2 0.9, hcDAF12 agonist -1.2 and ssDAF12 agonist -0.8.
`CCOC(=O)c1c(C)nc2sc3c(=O)n(-c4ccc(C(C)=O)cc4)nnc3c2c1-c1ccc(OC)cc1` gave DAX1 inh-1 0.4, hgDAF12 agonist 1.0, DAX1 inh-2 -0.6, hcDAF12 agonist 7.0* and ssDAF12 agonist -1.6.
Screening Cc1cccc(NC(=O)CSc2nnc3ccc(-c4cccnc4)nn23)c1 returned DAX1 inh-1 -0.4, hgDAF12 agonist -0.3, DAX1 inh-2 0.3, hcDAF12 agonist -0.8 and ssDAF12 agonist -0.2.
Screening Cn1c(C(=O)NC2CCCCC2)cc2sccc21 returned DAX1 inh-1 1.4, hgDAF12 agonist 8.2, DAX1 inh-2 2.4, hcDAF12 agonist 6.0* and ssDAF12 agonist 0.3.
CCOC(=O)N1CCC(NC(=O)CN2C(=O)CSc3ncccc32)CC1 was read as DAX1 inh-1 5.0*, hgDAF12 agonist -2.4, DAX1 inh-2 -0.2, hcDAF12 agonist 5.3 and ssDAF12 agonist -1.2.
`COC(=O)C1=C(C)N(C)C(=NCc2ccccc2)NC1CCc1ccccc1` (stereo not drawn) gave hgDAF12 agonist 1.4, DAX1 inh-2 0.1, hcDAF12 agonist -1.1 and ssDAF12 agonist -0.9.
COC(=O)C(O)(NC(=O)OCc1ccccc1)C(F)(F)F (stereo not drawn) was read as DAX1 inh-1 0.1, hgDAF12 agonist 1.5, DAX1 inh-2 0.4, hcDAF12 agonist -1.5 and ssDAF12 agonist -0.7.
N#CC(c1c(Cl)cccc1N1CCCCC1)N1CCCCC1 (stereo not drawn) was read as hgDAF12 agonist 3.1, DAX1 inh-2 0.5, hcDAF12 agonist -1.9 and ssDAF12 agonist -1.0.
CCN(C(=O)C1CCN(c2ncccn2)CC1)c1ccccc1 was read as hgDAF12 agonist -2.0, DAX1 inh-2 0.3, hcDAF12 agonist 0.0 and ssDAF12 agonist -1.5.
COc1cc(/C=N/N=C(/N)c2nonc2N)cc(Br)c1OCc1ccccc1C was read as DAX1 inh-1 1.5, hgDAF12 agonist 3.5, DAX1 inh-2 -0.9, hcDAF12 agonist -3.2 and ssDAF12 agonist -1.2.
Screening COc1ccccc1/C=C/C=N/NC(=O)c1ccccn1 returned DAX1 inh-1 3.8, hgDAF12 agonist 12.9*, DAX1 inh-2 4.1*, hcDAF12 agonist 1.1 and ssDAF12 agonist 0.2.
Screening CCCCc1nc2cc(C(=O)N(C)CCc3cn[nH]c3)ccc2o1 returned DAX1 inh-1 0.1, hgDAF12 agonist 2.5, DAX1 inh-2 -0.1, hcDAF12 agonist -0.3 and ssDAF12 agonist -1.2.
